# Measured values from PubChem BioAssay (EPA / NIEHS).
# Activity calls are given as the source filed them. Rule for the calls: active = hit-call score of the fitted dose curve at least 0.9, where 1 is the maximum; inactive = score below 0.9.
# Read-out: Cyclin D1 (CCND1), CCND1 (gene 595)
# Experiment: LTEA_HepaRG_CCND1: Life Technologies and Expression Analysis (LTEA) Assay for Cyclin D1 (CCND1) using HepaRG (AID 2283451);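 for AC50: TaqMan qRT-PCR transcript level normalised to ACTB GAPDH and POLR2A housekeeping genes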
# Details: mRNA level, 48 h; actives raise or lower the signal
# Procedure: LTEA_HepaRG is a cell based, multiplexed-readout assay that uses HepaRG, a human liver cell line, with measurements taken at 48 hours after chemical dosing on a 96-well plate.LTEA_HepaRG_CCND1 is one of 102 assay component(s) measured in the LTEA HepaRG cell culture assay. It is a marker of Cell proliferation, survival, death.Data from the assay component LTEA_HepaRG_CCND1 was analyzed into 1 endpoint. This assay endpoint, LTEA_HepaRG_CCND1, was analyzed with bidirectional fitting relative to DMSO as the negative control and baseline of activity. Using a type of inducible reporter, measures of mRNA induction for gain or loss-of-signal activity can be used to understand regulation of transcription factor activity. To generalize the intended target to other relatable targets, this assay endpoint is annotated to the cell cycle intended target family, where the subfamily is Cell proliferation, survival, death.
# A total of 1060 chemcials from the ToxCast library were tested in eight-point concentration-response experiments. Cell culture and cytotoxicity assays were conducted at Thermo Fisher Scientific's Custom Services facility (Madison, WI). A single lot of human HepaRG cells (Thermo Fisher Scientific, Frederick, MD) was used for the cell culture experiments. 96-well format collagen type I coated plates of human HepaRG cells were prepared using established methods. Briefly, cryopreserved HepaRG cells were thawed, plated at a density of approximately 100,000 cells/well in HepaRG Thaw, Plate, and General Purpose media (HPRG770, Thermo Fisher Scientific), and incubated for 48 hours. 0.5% DMSO was selected as vehicle control to balance the requisite need of DMSO in HepaRG cultures to maintain differentiation (for example, baseline metabolism, proportions of hepatocytes vs. cholangiocytes), while enabling further hepatic receptor pathway activation (for example, PXR and CAR) in response to chemical exposure. 48 hours after plating, the culture medium was replaced with HepaRG Serum-Free Incudtion Media. Cells were exposed to each test chemical in duplicate and maintained in CO2 incubators for another 48 hours. Chemical plates were thawed to room temperature and 200x concentrations of treatment groups were prepared. 8-point conentration-reponse curves were made with the highest exposure at 100 uM, followed by half-log dilutions, all in 0.5% DMSO. Each test plate contained variouse controls, induction positive controls (1mM phenobarbital), cytotoxicity positive controls ([…] aflatoxin B1), vehicle controls (0.5% DMSO), and total lysis controls (0.5% DMSO). Cell morphology images were taken using an Essen IncuCyte FLR automated microscope, with six 96-well plates imaged in about 24 minutes. Images were captured and exported and JPEG files. Spent culture media was transfered to black-well plates for the LDH assay, and remaining media was sorted at -80 C for later use. Cells were treated with RLT buffer and frozen until shipped for gene expression analysis. Total RNA was isolated from the cell suspension in 75 uL of Buffer RLT (Qiagen, Germantown, MD 20874) by Quintiles/Expression Analysis (Durham, NC) using a custom isolation procedure. Total RNA from each plate well was transferred to a preamplification plate. Fluidigm's 96.96 Dynamic ArrayTM (Fluidigm, Amsterdam, the Netherlands) technology was used for gene expression analyses by quantitative reverse transcription polymerase chain reaction (qRT-PCR, performed by Quintiles/Expression Analysis, Durham, NC)89. Standard TaqManTM Assays (Applied Biosystems/ThermoFisher Scientific, Foster City, CA) were used to assess the expression of 93 genes selected based on their selectivity and sensitivity to important hepatic receptors known to be modulated by environmental chemicals; importance in human hepatocyte functionality; and hepatotoxicity. […]
SMILES,outcome,AC50
CC(=O)[C@@]1(O)CC[C@H]2[C@@H]3CCC4=CC(=O)CC[C@]4(C)[C@H]3CC[C@@]21C,inactive,
NC1CCCCC1,inactive,
CCC(C)N(C)C(=O)c1cc2ccccc2c(-c2ccccc2Cl)n1 (stereo not given),inactive,
C/C=C/C=C/C(=O)O,inactive,
O=C1CCCCC1,inactive,
CC(=O)CC(c1ccccc1)c1c(O)c2ccccc2oc1=O (stereo not given),inactive,
NC=O,inactive,
O=C(NS(=O)(=O)/C=C/c1cccs1)c1ccc(F)cc1Br,inactive,
Cc1cc(Cc2ccc(N)c(C)c2)ccc1N,inactive,
N[C@@H](Cc1c[nH]c2ccccc12)C(=O)O,inactive,
CC(C)(O)c1ccc(CNC(=O)c2cccnc2Oc2ccc(F)cc2)cc1,inactive,
CCCCOC(=O)CCCCC(=O)OCCCC,inactive,
CC(C)COC(=O)CCCCC(=O)OCC(C)C,inactive,
O=C1OC(c2ccc(O)cc2)(c2ccc(O)cc2)c2ccccc21,,78.7 µM (active)
CCOCCOCCO,inactive,
CCCCCCCCCCCCCCOS(=O)(=O)O,inactive,
O=C1NC(=O)C(c2ccccc2)(c2ccccc2)N1,inactive,
CCCC(=O)O,inactive,
O=C(O)c1cccnc1,inactive,
O=C(N[C@@H](c1ccccc1)[C@@H]1CCCCN1)c1cccc(C(F)(F)F)c1Cl,,16.6 µM (active)

SMILES,outcome,AC50
CCCCC(CC)COP(=O)(OCC(CC)CCCC)OCC(CC)CCCC (stereo not given),inactive,
CC(C)c1cccc(C(C)C)c1NC(=O)NS(=O)(=O)c1cc(C(C)(C)O)co1,inactive,
Nc1nc(=S)c2[nH]cnc2[nH]1,inactive,
O=C(O)CN(CC(=O)O)CC(=O)O,inactive,
CC(=O)OCC(COC(C)=O)OC(C)=O,inactive,
CCCCCCC(C=O)=Cc1ccccc1,inactive,
CCCC[C@H]1CN(CC2CCOCC2)C(=O)OC12CCN(C1(C)CCN(C(=O)c3c(C)ncnc3C)CC1)CC2,inactive,
CSc1ccc(Oc2ccc(S(N)(=O)=O)cc2CN(C)C)cc1C,inactive,
CS(=O)(=O)c1ccc([C@@H](C[C@H]2CCC(=O)C2)C(=O)Nc2cnccn2)cc1Cl,,1.64 µM (active)
CN(C)CCCN(C)CCCN(C)C,inactive,
O=C(O)CC(O)(CC(=O)O)C(=O)O,inactive,
CCCCCCCC(=O)OC,inactive,
S=c1[nH]c2ccccc2s1,inactive,
Cc1cc(SC2=C(O)C[C@@](CCc3ccc(N)cc3)(C(C)C)OC2=O)c(C(C)(C)C)cc1CO,inactive,
CC(=O)O,inactive,
CC(N)=O,inactive,
CC(C)(C)c1ccccc1,inactive,
Cc1ccc(C(C)(C)C)c(O)c1,inactive,
O=C(Oc1ccccc1)c1cccc(C(=O)Oc2ccccc2)c1,inactive,
O=C1O[C@H]([C@H](O)CO)C(O)=C1O,inactive,
